# Measurements as given in PubChem BioAssay.
# Active and inactive are the calls of the source.
# Tests used:
# Albumin (Bos taurus) = Albumin (Bos taurus) (UniProt P02769); assay: bovine serum albumin binders on microarray, profiling panel, artefact control for SMM control protein annotation, biochemical, small-molecule microarray, Alexa647 label, 635/667 nm fluorescence (AID 1118); conditions: BSA-A647 binding, fluorescence 635 nm, higher = more signal;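 note: score merges 667 nm emission intensity and signal-to-noise per printed compound spot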
# Sequence of Albumin (Bos taurus) (P02769 whole entry, looked up): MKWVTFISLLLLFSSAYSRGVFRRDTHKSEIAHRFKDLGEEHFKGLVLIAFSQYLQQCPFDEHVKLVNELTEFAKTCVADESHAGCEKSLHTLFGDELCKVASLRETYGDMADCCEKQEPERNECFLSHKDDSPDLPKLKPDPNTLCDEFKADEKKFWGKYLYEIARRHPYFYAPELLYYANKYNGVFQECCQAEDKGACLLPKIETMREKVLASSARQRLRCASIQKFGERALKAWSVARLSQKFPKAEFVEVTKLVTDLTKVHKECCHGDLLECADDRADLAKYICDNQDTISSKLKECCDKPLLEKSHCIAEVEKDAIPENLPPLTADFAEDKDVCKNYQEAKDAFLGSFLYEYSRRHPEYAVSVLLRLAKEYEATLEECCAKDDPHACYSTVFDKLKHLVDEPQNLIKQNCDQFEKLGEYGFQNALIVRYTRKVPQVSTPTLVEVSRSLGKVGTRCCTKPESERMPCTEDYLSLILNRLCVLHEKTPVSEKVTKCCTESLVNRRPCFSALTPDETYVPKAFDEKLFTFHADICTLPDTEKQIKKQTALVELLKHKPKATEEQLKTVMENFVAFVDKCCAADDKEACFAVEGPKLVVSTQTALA
# [1] = small-molecule microarray binders of probe aXIP, primary screen, biochemical, NeuroSMM set, 635/667 nm fluorescence (AID 1119); conditions: higher = more signal, called active from +8 up or from −8 down;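 note: probe is the protein aXip251-270 applied at 1 µg/mL to compound-printed slides; binding of probe to printed compounds measured as 667 nm fluorescence plus signal to noise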
# [2] = small-molecule binders of probe aNOTCH3, primary screen, biochemical, small-molecule microarray, 635/667 nm fluorescence (AID 1120); conditions: higher = more signal;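 note: probe is a biotin-tagged antibody raised against NOTCH3 rather than NOTCH3 protein; score merges spot fluorescence near 667 nm with spot signal to noise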
# [3] = small-molecule binders of probe aNOTCH2, primary screen, biochemical, small-molecule microarray, 635/667 nm fluorescence (AID 1121); conditions: higher = more signal;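 note: score merges feature fluorescence read at 667 nm with its signal to noise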
# [4] = molecular target: Carbonic anhydrase 2 (Homo sapiens) (UniProt P00918); assay: CAII small-molecule binders, profiling panel, biochemical, small-molecule microarray, Alexa647-labelled CAII (AID 1122); conditions: CAII-A647 binding fluorescence, higher = more signal
# [5] = COS7 lysate on small-molecule microarray, probe aHis, 635 nm (AID 1123); conditions: COS7 cell lysate, fluorescence, higher = more signal;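 note: z-score combines 667nm fluorescence intensity with signal-to-noise per printed compound spot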
# [6] = compound binding in COS7 lysate, probe aLAP1, primary screen, cell lysate, small-molecule microarray (AID 1124); conditions: probe aLAP1, fluorescence, higher = more signal;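 note: lysate comes from COS7 cells expressing LAP1 and is applied at 0.3 µg/mL; score merges spot fluorescence near 667 nm with signal-to-noise over triplicate slides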
# Sam68 (KHDRBS1) = assay: Sam68 small-molecule binders, primary screen, biochemical, small-molecule microarray, 635 nm fluorescence (AID 1125); conditions: small-molecule microarray binding, higher = more signal;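 note: score merges 667 nm channel intensity with signal to noise over triplicate slides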
# [7] = system: Chordin-like protein 2 (CHRDL2); assay: CHRDL2 small-molecule binders, primary screen, biochemical, small-molecule microarray, 635 nm fluorescence (AID 1126); conditions: small-molecule microarray binding, fluorescence 635 nm; higher = more signal;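 note: printed compound slides probed with Chrdl2 protein at 4 µg/mL for 1 h at 4 C; score merges 667 nm emission intensity with signal to noise over three replicate slides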
# [8] = molecular target: Concanavalin-A (Canavalia ensiformis) (UniProt P02866); assay: ConA small-molecule binders, primary screen, artefact control for SMM control protein annotation, biochemical, small-molecule microarray, Alexa647 label, 635 nm (AID 1127); conditions: ConA-A647 binding fluorescence, higher = more signal;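 note: z combines 667 nm emission intensity with signal-to-noise across three replicate slides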
# Sequence of Concanavalin-A (Canavalia ensiformis) (P02866 whole entry, looked up): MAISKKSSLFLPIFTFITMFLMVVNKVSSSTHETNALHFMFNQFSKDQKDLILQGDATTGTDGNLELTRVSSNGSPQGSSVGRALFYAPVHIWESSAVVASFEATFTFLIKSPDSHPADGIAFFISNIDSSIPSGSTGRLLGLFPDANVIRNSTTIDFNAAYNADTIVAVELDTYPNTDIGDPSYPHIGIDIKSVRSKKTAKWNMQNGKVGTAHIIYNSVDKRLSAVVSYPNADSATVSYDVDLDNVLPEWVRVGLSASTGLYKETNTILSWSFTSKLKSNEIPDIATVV
# [9] = anti-His antibody binders, primary screen, artefact control for SMM control protein annotation, biochemical, small-molecule microarray, 635 nm fluorescence (AID 1128); conditions: anti-His Alexa647 antibody binding, higher = more signal;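 note: score merges feature fluorescence with signal-to-noise for each printed compound spot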
# [10] = system: Human papillomavirus type 1a E7 protein (residues 1-88); assay: HPV1a E7 small-molecule binders, primary screen, biochemical, small-molecule microarray, residues 1-88, 635 nm (AID 1129); conditions: small-molecule microarray binding, fluorescence 635 nm; higher = more signal
# [11] = molecular target: Focal adhesion kinase 1 (Homo sapiens) (UniProt Q05397); assay: small-molecule microarray binders of FAK, primary screen, biochemical, 635/667 nm fluorescence, BSA, DTT (AID 1130); conditions: PTK2 binding, 635 nm fluorescence, higher = more signal;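 note: composite of spot emission at 667 nm and signal to noise over triplicate slides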
# Sequence of Focal adhesion kinase 1 (Homo sapiens) (Q05397 whole entry, looked up): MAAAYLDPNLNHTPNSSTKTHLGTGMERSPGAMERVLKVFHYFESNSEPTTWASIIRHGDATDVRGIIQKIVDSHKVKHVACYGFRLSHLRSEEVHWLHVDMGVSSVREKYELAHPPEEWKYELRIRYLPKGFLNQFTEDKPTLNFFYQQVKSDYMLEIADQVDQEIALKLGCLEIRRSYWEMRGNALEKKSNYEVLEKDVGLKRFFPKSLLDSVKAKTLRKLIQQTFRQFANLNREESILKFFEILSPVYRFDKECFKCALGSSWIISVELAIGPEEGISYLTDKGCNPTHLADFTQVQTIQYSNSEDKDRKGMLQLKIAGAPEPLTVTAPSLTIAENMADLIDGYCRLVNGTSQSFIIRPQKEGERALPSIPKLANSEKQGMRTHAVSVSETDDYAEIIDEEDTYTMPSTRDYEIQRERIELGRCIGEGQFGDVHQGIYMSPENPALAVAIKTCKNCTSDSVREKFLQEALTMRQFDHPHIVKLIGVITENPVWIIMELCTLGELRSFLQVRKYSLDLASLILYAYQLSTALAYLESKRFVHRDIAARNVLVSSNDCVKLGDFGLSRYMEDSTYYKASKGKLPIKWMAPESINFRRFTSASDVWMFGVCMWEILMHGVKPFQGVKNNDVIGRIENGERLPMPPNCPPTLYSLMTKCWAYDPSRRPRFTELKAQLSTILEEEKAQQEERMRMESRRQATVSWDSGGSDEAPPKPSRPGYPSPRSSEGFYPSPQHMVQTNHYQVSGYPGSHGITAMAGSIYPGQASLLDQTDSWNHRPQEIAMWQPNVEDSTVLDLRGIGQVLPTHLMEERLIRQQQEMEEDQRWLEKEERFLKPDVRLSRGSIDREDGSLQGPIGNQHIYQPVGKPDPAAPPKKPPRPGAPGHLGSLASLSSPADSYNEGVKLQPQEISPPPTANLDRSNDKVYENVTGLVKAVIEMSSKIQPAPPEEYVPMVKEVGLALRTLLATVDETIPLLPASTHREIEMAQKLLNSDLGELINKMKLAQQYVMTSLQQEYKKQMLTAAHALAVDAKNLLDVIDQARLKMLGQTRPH
# [12] = system: Fibrinogen (Alexa647-labelled); assay: fibrinogen binders on compound microarrays, profiling panel, artefact control for SMM control-protein annotation, biochemical, small-molecule microarray, 635/667 nm fluorescence (AID 1131); conditions: fibrinogen-A647 binding fluorescence, higher = more signal;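 note: z-score merges 667 nm fluorescence with per-spot signal-to-noise over triplicate slides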
# [13] = molecular target: Follistatin (Homo sapiens) (UniProt P19883); assay: follistatin binders on small-molecule microarrays, primary screen, biochemical, small-molecule microarray, 635/667 nm fluorescence (AID 1132); conditions: FST binding, 635 nm fluorescence, higher = more signal
# Sequence of Follistatin (Homo sapiens) (P19883 whole entry, looked up): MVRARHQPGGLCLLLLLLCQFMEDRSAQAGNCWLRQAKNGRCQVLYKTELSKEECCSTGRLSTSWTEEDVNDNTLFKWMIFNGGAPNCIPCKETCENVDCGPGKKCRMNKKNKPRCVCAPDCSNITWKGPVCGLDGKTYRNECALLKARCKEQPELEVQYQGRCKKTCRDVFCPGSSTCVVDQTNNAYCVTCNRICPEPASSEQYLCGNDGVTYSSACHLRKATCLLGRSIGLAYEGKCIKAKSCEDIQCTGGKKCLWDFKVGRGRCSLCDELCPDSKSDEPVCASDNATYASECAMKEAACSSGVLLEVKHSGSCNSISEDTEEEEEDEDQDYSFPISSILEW
# [14] = molecular target: Fibroblast growth factor 2 (Homo sapiens) (UniProt P09038); assay: FGF2 binders on small-molecule microarrays, primary screen, biochemical, small-molecule microarray, 635/667 nm fluorescence (AID 1133); conditions: small-molecule microarray binding, FGF2, fluorescence 635/667; higher = more signal
# Sequence of Fibroblast growth factor 2 (Homo sapiens) (P09038 whole entry, looked up): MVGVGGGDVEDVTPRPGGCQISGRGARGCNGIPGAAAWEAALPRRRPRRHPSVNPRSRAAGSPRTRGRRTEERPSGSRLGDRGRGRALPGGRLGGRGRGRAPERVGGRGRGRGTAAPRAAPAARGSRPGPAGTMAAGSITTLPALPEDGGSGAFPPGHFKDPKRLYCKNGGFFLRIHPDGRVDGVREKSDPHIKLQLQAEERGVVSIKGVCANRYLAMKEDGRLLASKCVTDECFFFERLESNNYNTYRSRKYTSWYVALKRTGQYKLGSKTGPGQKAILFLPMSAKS
# [15] = mitochondrial membrane potential change in A549 cells, profiling panel, cell-based, JC-1 fluorescence, basal, 24 h, 100 nL (AID 1138); conditions: higher = more signal;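 note: A549 lung adenocarcinoma cells under basal conditions with no added stimulus; test concentration not given here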
# Lefty1 = Lefty1 binders on small-molecule microarrays, primary screen, biochemical, small-molecule microarray, 635/667 nm fluorescence (AID 1139); conditions: small-molecule microarray binding, fluorescence 635/667; higher = more signal
# [16] = system: wheat germ agglutinin (Triticum aestivum), Alexa647-labelled; assay: wheat germ agglutinin binders on compound microarrays, profiling panel, artefact control for SMM control-protein annotation, biochemical, small-molecule microarray, 635/667 nm fluorescence (AID 1140); conditions: WGA-A647 binding, 635 nm fluorescence, higher = more signal;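 note: score merges 667 nm feature emission with signal to noise over triplicate slides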
# [17] = molecular target: Luciferin 4-monooxygenase (Photinus pyralis) (UniProt P08659); assay: firefly luciferase enzyme inhibitors, primary screen, biochemical, luminescence, purified enzyme, 2006 set (AID 1141); conditions: SteadyGlo luminescence, 30 min, higher = more signal, called active from +8 up or from −8 down;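 note: cell-free assay with purified firefly luciferase at 100 ng per well in PBS; test concentration not given here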
# Sequence of Luciferin 4-monooxygenase (Photinus pyralis) (P08659 whole entry, looked up): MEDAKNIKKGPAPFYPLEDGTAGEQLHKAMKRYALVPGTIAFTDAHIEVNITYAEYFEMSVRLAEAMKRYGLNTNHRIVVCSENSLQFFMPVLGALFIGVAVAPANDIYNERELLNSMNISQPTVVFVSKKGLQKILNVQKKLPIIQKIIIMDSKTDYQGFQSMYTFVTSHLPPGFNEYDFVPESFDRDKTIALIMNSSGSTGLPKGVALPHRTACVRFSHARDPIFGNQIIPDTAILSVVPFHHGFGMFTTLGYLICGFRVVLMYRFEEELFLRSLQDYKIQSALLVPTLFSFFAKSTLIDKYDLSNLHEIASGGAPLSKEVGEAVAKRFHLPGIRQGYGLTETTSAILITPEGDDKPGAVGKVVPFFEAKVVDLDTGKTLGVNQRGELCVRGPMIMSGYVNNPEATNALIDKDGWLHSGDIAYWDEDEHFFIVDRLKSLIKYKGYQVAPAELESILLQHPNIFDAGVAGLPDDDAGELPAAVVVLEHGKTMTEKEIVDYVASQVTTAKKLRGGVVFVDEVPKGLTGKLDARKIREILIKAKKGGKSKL
SMILES,composite z-score (Albumin (Bos taurus)),composite Z-score [1],composite z-score [2],composite z-score [3],composite z-score [4],composite z-score [5],composite z-score [6],composite z-score (Sam68 (KHDRBS1)),composite z-score [7],composite z-score [8],composite z-score [9],composite z-score [10],composite z-score [11],composite z-score [12],composite z-score [13],composite z-score [14],z-score [15],composite z-score (Lefty1),composite z-score [16],z-score [17]
C#CCCCON=C1C[C@@H](O)[C@@H](O)[C@@H]2[C@@H]3C(=O)N(c4ccc(F)cc4F)C(=O)[C@@H]3CC[C@@H]12,0.373,-0.302 (inactive),-0.113,-0.0569,-0.15,-0.366,0.202,0.428,0.217,0.505,-0.0071,0.111,0.131,0.265,0.141,0.474,-0.633,0.322,0.238,1.04 (inactive)
Cc1ccc(S(=O)(=O)N[C@H]2COC(=O)CC=C[C@@H](C)COC(=O)CC=C[C@@H]2C)cc1,-1.17,-0.821 (inactive),-0.163,-0.186,-0.41,-0.688,-0.209,0.393,1.23,-0.351,-0.142,-0.408,0.309,-1.08,1.42,1.4,0.447,1.23,-0.678,-0.268 (inactive)
CCc1cc2c(nc1CC)CCN(CCC(C)=NO[C@@H](C)c1cn([C@H](CO)Cc3ccccc3)nn1)C2,-0.0957,0.117 (inactive),-0.0072,-0.0956,0.317,-0.0909,0.12,-0.0161,0.231,0.0209,1.62,-0.452,-0.0908,0.996,0.595,0.0391,2.07,0.529,0.307,-0.896 (inactive)
CC(C)CON=C1C[C@@H](O)[C@@H](O)[C@@H]2[C@@H]3C(=O)N(C[C@@H]4CCCO4)C(=O)[C@@H]3CC[C@@H]12,0.268,0.223 (inactive),-0.0967,-0.14,0.165,0.421,0.419,0.12,-0.39,-0.339,0.0488,-0.0845,0.348,0.222,-0.341,-0.0796,0.221,-0.399,0.561,0.141 (inactive)
CCO[C@H](c1cc(OC)cc([N+](=O)[O-])c1OC)[C@H](C)C=CCC(=O)OC,-0.424,0.277 (inactive),-0.0682,-0.122,-0.324,-0.925,0.251,0.143,0.516,-0.221,0.051,-0.467,-0.361,-0.364,0.66,0.479,0.347,0.747,0.0356,-0.734 (inactive)
C=Cc1ccc([C@H]2N[C@H](C(=O)O)CC[C@@H]2C)cc1,0.108,-0.602 (inactive),-0.178,-0.155,0.275,-0.344,0.723,-1.6,0.65,-0.437,0.126,-1.47,-0.584,-0.719,0.632,0.486,1.28,0.431,0.388,-0.33 (inactive)
CC(=O)OC[C@H]1O[C@H](C#Cc2ccccc2)C=C[C@@H]1OC(C)=O,0.243,-0.005 (inactive),-0.0328,-0.136,0.0239,0.214,0.17,0.182,0.965,-0.0189,-0.223,0.262,-0.203,0.81,0.272,0.271,0.277,0.517,-0.361,-2.26 (inactive)
CCOC(=O)[C@H](CC(C)C)NC(=O)CCC1CC(OC(=O)NCCc2ccc(F)cc2)CC2(CCCC(COC(=O)NCCc3ccc(Cl)cc3)O2)O1 (stereo not given in full),0.587,0.133 (inactive),0.163,-0.0495,0.606,1.61,0.037,1.03,0.446,-0.485,0.704,0.596,0.688,0.75,0.692,0.84,-0.156,1.34,0.61,0.442 (inactive)
COC(=O)[C@@H]1CC[C@@H](C)[C@H](c2ccc(Br)cc2)N1,-0.0822,0.644 (inactive),-0.0111,-0.0165,-0.203,0.0852,-0.117,-0.8,0.202,0.0592,0.949,0.0613,0.867,0.689,-0.177,-0.0826,0.864,-0.0352,0.0075,-0.482 (inactive)
